PubChem BioAssay AID1159580 (chemical genetic matrix, 2015)
Screen size: about 5,500 compounds; about 2,000 (36%) were called active. Not shown: some 18% with an inconclusive outcome. Rule as the data show it: active = normalized growth mostly below about 0.91 (no sharp cut-off); inconclusive = no clear call, values can overlap the other calls; inactive = mostly above about 0.92. The list shows a part of the results.

Assay: chemical genetic growth profiling, strain panel (AID 1159580);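 also: tested at 20 µM; growth read once vehicle control cultures reached saturation at 30 °C; 1 = growth at the plate median or of vehicle wells; lower values mean less growth of the strain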
Conditions: S. cerevisiae deletion strains, growth OD

Measured: normalized growth

CN1Cc2c(ccc3c2OCO3)C2C(O)Cc3cc4c(cc3C21)OCO4 (stereo not given)
inactive: locus YAL013W, strain DEP1, active compounds read low 0.992 | locus YBR021W, strain FUR4, active compounds read low 0.939 | locus YBR229C, strain ROT2, active compounds read low 1 | locus YCL029C, strain bik1, active compounds read low 1.03 | locus YDL035C, strain GPR1, active compounds read low 0.985 | locus YDL074C, strain BRE1, active compounds read low 0.982 | locus YDL101C, strain DUN1, active compounds read low 0.996 | locus YDL134C, strain PPH21, active compounds read low 0.977 | locus YDL185W, strain tfp1, active compounds read low 1.02 | locus YDL192W, strain arf1, active compounds read low 0.999 | locus YDR101C, strain arx1, active compounds read low 0.999 | locus YDR162C, strain NBP2, active compounds read low 0.991 | locus YDR318W, strain mcm21, active compounds read low 0.998 | locus YDR388W, active compounds read low 0.987 | locus YDR502C, strain sam2, active compounds read low 0.984 | locus YEL061C, strain CIN8, active compounds read low 0.992 | locus YER110C, active compounds read low 1.01 | locus YER155C, strain BEM2, active compounds read low 0.997 | locus YER167W, strain BCK2, active compounds read low 0.989 | locus YGL078C, strain dbp3, active compounds read low 1.02 | locus YGL086W, strain mad1, active compounds read low 0.989 | locus YGL248W, strain PDE1, active compounds read low 0.995 | locus YGR078C, strain PAC10, active compounds read low 0.998 | locus YGR135W, strain pre9, active compounds read low 0.98 | locus YGR252W, strain gcn5, active compounds read low 0.96 | locus YHR030C, strain SLT2, active compounds read low 0.999 | locus YHR079C, strain IRE1 (second series), active compounds read low 1.01 | locus YHR094C, strain hxt1, active compounds read low 1.01 | locus YHR129C, strain ARP1, active compounds read low 0.994 | locus YHR200W, strain rpn10, active compounds read low 1 | locus YIL066C, strain RNR3, active compounds read low 1 | locus YIL073C, strain SPO22, active compounds read low 1.04 | locus YIL125W, strain kgd1, active compounds read low 1.02 | locus YIR030C, strain dcg1, active compounds read low 1 | locus YJL095W, strain BCK1, active compounds read low 0.985 | locus YJL134W, strain LCB3, active compounds read low 1.01 | locus YJL168C, strain set2, active compounds read low 1 | locus YJL187C, strain SWE1 (second series), active compounds read low 1 | locus YJR043C, strain POL32, active compounds read low 1.01 | locus YJR075W, strain HOC1, active compounds read low 0.983 | locus YKL009W, strain mrt4, active compounds read low 1.01 | locus YKL068W, active compounds read low 1 | locus YKL085W, strain MDH1 (second series), active compounds read low 1.01 | locus YKL085W, strain MDH1, active compounds read low 1.01 | locus YKL190W, strain CNB1, active compounds read low 0.988 | locus YKR001C, strain vps1, active compounds read low 0.997 | locus YLR039C, strain RIC1, active compounds read low 0.977 | locus YLR058C, strain SHM2, active compounds read low 0.992 | locus YLR102C, strain apc9, active compounds read low 1.01 | locus YLR262C, strain YPT6, active compounds read low 0.981 | locus YLR268W, strain sec22, active compounds read low 1 | locus YLR330W, strain CHS5, active compounds read low 1.01 | locus YLR342W, strain FKS1 (second series), active compounds read low 0.982 | locus YLR371W, strain rom2, active compounds read low 1.01 | locus YLR418C, strain cdc73, active compounds read low 0.956 | locus YML016C, strain PPZ1, active compounds read low 1 | locus YML032C, strain rad52, active compounds read low 0.991 | locus YML124C, strain tub3, active compounds read low 1.02 | locus YMR078C, strain ctf18, active compounds read low 1.01 | locus YMR223W, strain ubp8, active compounds read low 0.998 | locus YMR307W, strain GAS1, active compounds read low 0.95 | locus YNL067W, strain RPL9B, active compounds read low 0.994 | locus YNL128W, strain TEP1, active compounds read low 0.996 | locus YNL233W, strain BNI4, active compounds read low 1 | locus YNL250W, strain rad50, active compounds read low 1.02 | locus YNL271C, strain bni1, active compounds read low 1.02 | locus YNL298W, strain CLA4, active compounds read low 1.03 | locus YNL307C, strain MCK1, active compounds read low 1.02 | locus YNL322C, strain KRE1, active compounds read low 0.999 | locus YNR052C, strain pop2, active compounds read low 0.997 | locus YOL006C, strain TOP1, active compounds read low 0.92 | locus YOL012C, strain htz1 1.21 | locus YOL147C, strain pex11, active compounds read low 1 | locus YOR061W, strain CKA2, active compounds read low 1 | locus YOR069W, strain VPS5, active compounds read low 1 | locus YOR136W, strain idh2, active compounds read low 1.04 | locus YOR144C, strain elg1, active compounds read low 1.01 | locus YOR184W, strain ser1, active compounds read low 0.984 | locus YOR316C, strain cot1, active compounds read low 1.01 | locus YPL055C, strain LGE1, active compounds read low 0.978 | locus YPR119W, strain clb2, active compounds read low 1.01 | locus YPR141C, strain kar3, active compounds read low 1.01 | locus YPR163C, strain tif3, active compounds read low 1.04 | locus YPR167C, strain met16, active compounds read low 1.01 | strain wtn01, active compounds read low 1
